# Source: PubChem BioAssay (Broad Institute)
# Rows were chosen to be rich in hits. Some 2.6% of all compounds tested hit in one or more screens of this group.
# NFkB binder: binds human NF-kappa-B p105 on microarray. 17,000 compounds, 1.3% hits. Small molecule microarray, anti-His fluorescence binding. AID 624139. calls only. P19838;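 active = spot fluorescence over background significantly raised, with a chance value under 7% in all four replicate spots of the compound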;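 note: probe protein is his-tagged human p50 processed subunit at 1 µg/ml; raw spot fluorescence signals with no normalization applied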
# Myc binder: binders of human c-Myc | small molecule microarray, His-c-Myc binding, anti-His fluorescence | calls only | 17,000 compounds, 1.5% hits;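 active = spot fluorescence over background with P-value below 7% in all four replicate spots, showing protein binding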;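 note: score is binary with 100 for all four spots passing and 0 otherwise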
# Target sequence (P01106 whole entry, looked up): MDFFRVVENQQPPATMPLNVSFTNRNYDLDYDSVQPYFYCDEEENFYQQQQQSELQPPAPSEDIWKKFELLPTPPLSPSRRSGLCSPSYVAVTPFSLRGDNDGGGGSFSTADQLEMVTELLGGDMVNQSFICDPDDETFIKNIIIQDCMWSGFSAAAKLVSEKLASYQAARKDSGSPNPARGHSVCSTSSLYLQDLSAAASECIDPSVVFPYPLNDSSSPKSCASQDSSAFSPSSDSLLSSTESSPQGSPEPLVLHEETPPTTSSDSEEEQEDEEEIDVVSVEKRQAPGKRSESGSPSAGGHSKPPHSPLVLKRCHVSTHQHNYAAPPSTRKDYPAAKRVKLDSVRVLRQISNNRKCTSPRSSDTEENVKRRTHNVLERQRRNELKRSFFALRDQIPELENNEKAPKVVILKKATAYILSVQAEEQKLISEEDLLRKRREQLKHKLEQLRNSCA
# STAT3 binder: binders of human STAT3; P40763; Small molecule microarray, His-STAT3 binding, anti-His fluorescence; calls only; 17,000 compounds, 0.2% hits; AID 624138;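 active = compounds whose four printed spots each show fluorescence over background unusually high for their array block, chance value under 7%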
# mut p53 react: re-activators of the mutant p53 pathway. 28,000 compounds, 1.5% hits. SW480 PUMA-promoter luciferase, p53 mutant reactivation. AID 624151. activation, % at 9.98 µM; in the data active = activation above about 52%
# mut p53 SMM: binders of human mutant p53 | AID 624136 | 17,000 compounds, 0.4% hits | small molecule microarray binding, anti-GST fluorescence | calls only;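 active = compounds whose four printed spots each glow above background more than chance allows, each with a p-value under 7%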
# * marks the source's active call; other numbers are inactive results; i = inactive; nt = no result shown; + = active, no number.
SMILES,NFkB binder,Myc binder,STAT3 binder,mut p53 react,mut p53 SMM
C[C@@H]1CCCCO[C@@H](CN(C)CC2CCCCC2)[C@H](C)CN([C@H](C)CO)C(=O)c2cc(NS(C)(=O)=O)ccc2O1,+,i,i,nt,i
Cc1ccc(C)c(OCCCCSc2ncccn2)c1Cl,i,i,i,39,i
COc1ccc(CC(=O)n2nc(-c3ccc(Cl)cc3)nc2NCc2ccco2)cc1OC,nt,nt,nt,110*,nt
NC(=O)NCC#Cc1ccc2c(c1)[C@]1(C(=O)N2)[C@H](c2ccccc2OCCO)N2[C@H](c3ccccc3)[C@H](c3ccccc3)OC(=O)[C@H]2[C@@H]1C(N)=O,i,i,i,nt,i
COc1ccc(C)cc1S(=O)(=O)N(C)CC(=O)O,nt,nt,nt,5,nt
COc1ccc(Nc2nc(NC(C)(C)C)nc(OC)n2)c(OC)c1,i,i,i,-1,i
COCCOC(=O)N1C(=O)[C@@]2(c3ccccc31)[C@H](C(=O)N1CCN(c3ncccn3)CC1)[C@H]1C(=O)O[C@H](c3ccccc3)[C@H](c3ccccc3)N1[C@@H]2c1ccc(OCCO)cc1,i,i,i,nt,i
CSc1nnc(-c2ccccc2NC(=O)c2ccccc2)c(=O)[nH]1,nt,nt,nt,1,nt
Cc1cccc(OCC(=O)Nc2ccccc2C(=O)NC(C)(C)C)c1,i,i,i,-19,i
N#Cc1ccccc1CSc1nnc(-c2ccco2)n1-c1ccccc1,nt,nt,nt,5,nt
c1ccc(Cn2c(SCCN3CCOCC3)nc3ccccc32)cc1,i,+,i,8,i
CC(C)NC(=O)N(C)C[C@@H]1OCCCC[C@H](C)Oc2ccc(NC(=O)Nc3ccc(C(F)(F)F)cc3)cc2C(=O)N([C@H](C)CO)C[C@@H]1C,+,+,i,-57,i
CNC[C@@H]1Oc2ccc(NS(=O)(=O)c3cn(C)cn3)cc2CC(=O)N([C@H](C)CO)C[C@@H]1C,+,i,i,4,i
CC(Oc1ccccc1F)C(=O)Nc1ccccc1[N+](=O)[O-] (stereo not drawn),nt,nt,nt,57*,nt
C[C@@H]1CN([C@H](C)CO)C(=O)c2cc(N(C)C)ccc2O[C@@H](C)CCCCO[C@@H]1CN(C)Cc1ccccc1,i,i,+,-1,+
C[C@@H]1CCCCO[C@H](CN(C)C(=O)c2ccccc2)[C@H](C)CN([C@@H](C)CO)C(=O)c2cc(NC(=O)Nc3ccc(F)cc3)ccc2O1,+,i,i,-48,i
COc1ccc(NC(=O)CNC(=O)c2ccccc2C)cc1,nt,nt,nt,29,nt
Cc1ccc(S(=O)(=O)NCCC(=O)Oc2ccc3c(=O)c(-c4ccc(F)cc4)coc3c2)cc1,i,i,i,105*,i
CC(C)NC(=O)N(C)C[C@H]1OCCCC[C@H](C)Oc2ccc(NC(=O)c3ccncc3)cc2C(=O)N([C@@H](C)CO)C[C@@H]1C,+,+,i,-4,i
Cc1cccc2c1N(C)C(=O)C2(O)CC(=O)c1ccco1 (stereo not drawn),i,i,i,-14,i
CCOc1ccc(-c2nnc(SCC(=O)c3ccccc3N)n2C)cc1,i,i,i,67*,i
Cn1c2ccccc2c2nnc(SCCN3CCCCC3)nc21,i,+,i,5,i
CCc1cccc(OCC(=O)Nc2ccccc2C(N)=O)c1,nt,nt,nt,130*,nt
Cc1ccc(S(=O)(=O)N(C)C[C@H]2OCCCC[C@H](C)Oc3ccc(NC(=O)NC4CCCCC4)cc3C(=O)N([C@H](C)CO)C[C@H]2C)cc1,i,+,i,nt,+
COC(=O)c1ccc(COc2ccc3c(C)cc(=O)oc3c2)o1,i,i,i,63*,i
SMILES,NFkB binder,Myc binder,STAT3 binder,mut p53 react,mut p53 SMM
CCOC(=O)c1c(NC(=O)c2ccc(Cn3cc(Cl)cn3)o2)sc2c1CCCCC2,i,i,i,-3,i
Cc1cc(C)n2nc(SCC(=O)Nc3cccc([N+](=O)[O-])c3)nc2n1,nt,nt,nt,17,nt
C[C@]12C[C@H](O)C3C(CC[C@@H]4C[C@H](O)CC[C@]34C)C1CC[C@@H]2C(=O)CO (stereo partly drawn),i,i,i,-1,i
O=C(O)C(Cc1ccccc1)N1C(=O)c2ccccc2C1=O (stereo not drawn),i,i,i,65*,i
C[C@H](CO)N1C[C@H](C)[C@H](CN(C)S(=O)(=O)c2cccs2)OCCCC[C@H](C)Oc2ccc(NC(=O)c3ccncc3)cc2C1=O,+,i,i,-11,i
O=C(CN1C(=O)S/C(=C\C=C\c2ccccc2)C1=O)Nc1cccc(O)c1,nt,nt,nt,59*,nt
Cc1cc(Cl)ccc1OC(C)C(=O)Nc1cc(C(=O)O)cc(C(=O)O)c1 (stereo not drawn),nt,nt,nt,1,nt
CCOc1cc(C(=O)O)cc(I)c1OCC(=O)O,+,+,i,-9,i
COc1ccccc1-n1c(SCC(=O)c2ccc(Cl)cc2)nc2ccccc2c1=O,nt,nt,nt,-7,nt
O=C(COc1cccc(-c2cnc3ccccc3n2)c1)c1ccccc1,i,i,i,40,i
O=C(Nc1ccc(Cl)cc1Cl)C1CC(=O)n2ncnc2N1 (stereo not drawn),nt,nt,nt,2,nt
O=C(O)Cn1nnnc1-c1ccc(F)cc1,+,+,i,-4,i
COC(Cc1nc2ccccc2s1)C(=O)O (stereo not drawn),i,+,i,3,i
CC1(C)O[C@H]2CC(=O)OC[C@@]23[C@H]1CC(=O)[C@@]1(C)C2=CC(=O)O[C@@H](c4ccoc4)[C@]2(C)CC[C@@H]13,+,+,i,-5,i
COc1ccc2[nH]c(C(=O)O)c(CCC(=O)O)c2c1,i,i,i,2,i
O=C1O[C@@H](c2ccccc2)[C@@H](c2ccccc2)N2[C@@H](c3ccc(OCCO)cc3)[C@]3(C(=O)Nc4ccc(C#CC5=CCCCC5)cc43)[C@@H](C(=O)N3CCCCCCC3)[C@H]12,i,i,+,nt,+
COc1ccc(-n2nnnc2SCC(=O)Nc2cc(C)c(Cl)cc2OC)cc1,nt,nt,nt,-14,nt
O=C(O)CCCc1nc2ccccc2s1,nt,nt,nt,-14,nt
